Laboratory results published in PubChem BioAssay AID540326 (Broad Institute, 2011).
Some of the results follow. Activity calls are given as the source filed them.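 Rule for the calls: active = quenching, a falling signal, with AC50 below a set limit tied to the top valid dose (actives reach about 32 µM in these data); inconclusive = no clear call, values can overlap the other calls; inactive = rising signal, and the rest.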

experiment: DiI-HDL fluorescence quenchers, cell-free, dose response, artefact control for SR-BI HDL uptake inhibitor project, biochemical, cherry-pick samples, plate reader fluorescence (AID 540326); settings: 30 min; AC50: cell-free DiI-HDL fluorescence quenching; series mostly up to 35 µM; activity change, negative = quenching: at the top concentration

Activity change, negative = quenching, inactive:
CCCC(=O)Nc1ccc(Cl)c(NC(=O)c2ccc(Br)o2)c1 -0.557%, CCCOC1CCCN(C(=O)c2cc(COc3cncc(Cl)c3)on2)C1 (centres undefined) -2.62%, Cc1cc(NC(=O)Nc2ccccc2)n(-c2ccccc2)n1 -2.27%, Cc1cccc(N2CCN(C(=O)CN(C)S(=O)(=O)c3ccc4c(c3)CCC(=O)N4)CC2)c1C -1.63%, CCOc1ccc(NC(=O)CN2CCN(CC(=O)Nc3ccc(OC)cc3)CC2)cc1 -4.99%, O=c1cc(N2CCCCC2)c(-c2ccccc2)nn1Cc1cccc(F)c1 0.392%, COC(=O)C1=CN(c2ccc(F)c(F)c2)C=C(C(=O)OC)C1c1ccc([N+](=O)[O-])cc1 -8.39%, COc1cccc(N(CC(=O)NC2CCCC2)C(=O)Cn2nnc(-c3ccc(C)cc3)n2)c1 -2.78%, CCOc1ccc(OCCSc2nc3ccccc3n2CC(=O)O)cc1 -2.93%, CC(C)OCCCNC(=O)c1ccc(C2SCC(=O)N2Cc2ccco2)cc1 (centres undefined) 3.09%, O=C(Nc1cccc(NC(=O)N2CCN(c3ccccc3)CC2)c1)N1CCN(c2ccccc2)CC1 -11%, O=C(Nc1cccc(NC(=O)c2ccccc2[N+](=O)[O-])c1)c1ccccc1Cl -13.8%, O=C(NC1CC2CCCC(C1)N2C(=O)N1CCCCC1)C1CCCCC1 (centres undefined) -1.48%, CCOC(=O)c1[nH]c2c(c1-c1ccccc1)C(=O)CC(c1ccc(Cl)cc1)C2 (centres undefined) -0.468%, CCCOC(=O)c1[nH]c2c(c1C)C(=O)CC(c1cc(OC)c(OC)c(OC)c1)C2 (centres undefined) -1%, CCCC(=O)N1c2ccc(-c3csc(N)n3)cc2CC1C (centres undefined) -13%

AC50, active:
CCCCC(=O)Nc1nc(C)c(-c2csc(Nc3ccc(Cl)cc3)n2)s1 1930 nM, C=CCCC(=O)Nc1nc(C)c(-c2csc(Nc3ccc(Cl)cc3)n2)s1 2190 nM, O=C(Nc1ccc(-c2csc(Nc3cccc(C(F)(F)F)c3)n2)cc1)c1cccc(C(F)(F)F)c1 435 nM
